This note sets out measurements from the supplement of paper PMC13380429.

Experiment [1] deals with Vero E6 infected with SARS-CoV-2. The experiment in a line: morphology score (similarity to uninfected cells); higher = more like uninfected cells. The following applies: 24 h.
Experiment [2] shares this test system. The experiment in a line: SARS-CoV-2 infection rate relative to infected DMSO; higher = more infection, active = 60 or less. The following applies: 24 h.

The compound `CC1(C)O[C@H]2CC(=O)OC[C@]23[C@H]2CC[C@@]4(C)[C@H](c5ccoc5)OC(=O)[C@H]5O[C@]54[C@]2(C)C(=O)C[C@@H]13` [limonin] (10 µM) showed a morphology score in experiment [1] of 0.289. In addition, in experiment [2], the SARS-CoV-2 infection rate was 103% (inactive).

In the case of `O=C1c2c(O)ccc(O)c2C(=O)c2c(NCCNCCO)ccc(NCCNCCO)c21` [mitoxantrone] (0.833333 µM), the morphology score in experiment [1] is -0.00869. Moreover, in experiment [2], the SARS-CoV-2 infection rate was 108% (inactive).

`CN[C@@H](C)C(=O)N[C@H](C(=O)N1CCC[C@H]1C(=O)Nc1snnc1-c1ccccc1)C1CCCCC1` (10 µM) yielded a morphology score in experiment [1] of -0.0857. Also, in experiment [2], the SARS-CoV-2 infection rate is 110% (inactive).

On to `CCCn1cnc2c1c(=O)n(CCCCC(C)=O)c(=O)n2C` [propentofylline] (10 µM), for which, in experiment [1], the morphology score stood at 0.065. Besides, in experiment [2], the SARS-CoV-2 infection rate was 102% (inactive).

As for `Cc1nnc(C(C)C)n1C1C[C@H]2CC[C@@H](C1)N2CC[C@H](NC(=O)C1CCC(F)(F)CC1)c1ccccc1` (stereo in doubt) [maraviroc] (10 µM), the morphology score in experiment [1] was determined as 0.145. Besides, the SARS-CoV-2 infection rate in experiment [2] is 112% (inactive).

In the case of `Cc1cc(CCC[C@H](CC(=O)NO)C(=O)N[C@H](C(=O)N[C@H](C)c2ccccc2)C(C)(C)C)ccc1-c1ccccc1` (0.833333 µM), the morphology score in experiment [1] was -0.0923. Also, in experiment [2], the SARS-CoV-2 infection rate was 102% (inactive).

For the compound `NNCCc1ccccc1` [phenelzine] (10 µM), in experiment [1], the morphology score amounted to 0.113. The SARS-CoV-2 infection rate in experiment [2] is 102% (inactive).

In the case of `O=C1[C@H](CC[C@H](O)c2ccc(F)cc2)[C@@H](c2ccc(O)cc2)N1c1ccc(F)cc1` [ezetimibe] (10 µM), in experiment [1], the morphology score is 0.142. Moreover, the SARS-CoV-2 infection rate in experiment [2] was 110% (inactive).

The compound `C=C1C(=O)O[C@@H]2/C=C(\C)CC/C=C(\C)CC[C@@H]12` [costunolide] (10 µM) returned a morphology score in experiment [1] of 0.222. Moreover, the SARS-CoV-2 infection rate in experiment [2] is 78.5% (inactive).

Take `CCOC(=O)[C@@H](C)Oc1cccc2c(=O)n(CC(=O)Nc3ccc4c(c3)OCCO4)ccc12` (10 µM): in experiment [1], the morphology score was -0.204. Further, the SARS-CoV-2 infection rate in experiment [2] was 108% (inactive).

As to `CN[C@@H](C)[C@H]1[C@H](O)C[C@@]2(C)[C@@H]3CC[C@H]4C(C)(C)[C@@H](NC)CC[C@@]45C[C@@]35CC[C@]12C` [cyclovirobuxin-D] (10 µM), in experiment [1], the morphology score was determined as 0.331. Also, the SARS-CoV-2 infection rate in experiment [2] is 97% (inactive).

In experiment [1], `Cc1cc2c(s1)Nc1ccccc1N=C2N1CCN(C)CC1` [olanzapine] (10 µM) gave a morphology score of -0.0599. Further, the SARS-CoV-2 infection rate in experiment [2] is 108% (inactive).

In turn, `O=C(Oc1ccc(Br)cc1)N1CCN2CCC1CC2` (10 µM) showed a morphology score in experiment [1] of 0.273. For the same compound, the SARS-CoV-2 infection rate in experiment [2] is 92% (inactive).

In the case of `CC#CC(=O)N1CC[C@@H](n2c(=O)n(-c3ccc(Oc4ccccc4)cc3)c3c(N)ncnc32)C1` (0.833333 µM), the morphology score in experiment [1] is -0.0591. The SARS-CoV-2 infection rate in experiment [2] was 90% (inactive).

In experiment [1], `CNC(=O)[C@@H](Cc1ccccc1)N(C)C(=O)[C@@H](Cc1ccc2ccccc2c1)N(C)C(=O)/C=C/CC(C)(C)N` [tabimorelin] (10 µM) yielded a morphology score of -0.00047. For the same compound, in experiment [2], the SARS-CoV-2 infection rate was 112% (inactive).

The compound `C=C1/C(=C\C=C2/CCC[C@]3(C)[C@@H]([C@H](C)CCCC(C)C)CC[C@@H]23)C[C@@H](O)C[C@@H]1O` [alfacalcidol] (10 µM) displayed a morphology score in experiment [1] of 0.0852. The SARS-CoV-2 infection rate in experiment [2] is 98% (inactive).

The compound `O=C(NC1CCN(CCCCC2(C(=O)NCC(F)(F)F)c3ccccc3-c3ccccc32)CC1)c1ccccc1-c1ccc(C(F)(F)F)cc1` [lomitapide] (0.833333 µM) came in with a morphology score in experiment [1] of 0.223. Moreover, the SARS-CoV-2 infection rate in experiment [2] was 87.5% (inactive).

As for `COC(=O)c1cc(OC)c2c(c1-c1c(C(=O)OC)cc(OC)c3c1OCO3)OCO2` [bifendate] (10 µM), the morphology score in experiment [1] worked out at 0.0714. Moreover, the SARS-CoV-2 infection rate in experiment [2] was 108% (inactive).

As to `CCc1nc(C(N)=O)c(Nc2ccc(N3CCC(N4CCN(C)CC4)CC3)c(OC)c2)nc1NC1CCOCC1` [gilteritinib] (0.833333 µM), the morphology score in experiment [1] is 0.272. The SARS-CoV-2 infection rate in experiment [2] was 91.5% (inactive).

For `CC[C@H](C)[C@@H]([C@@H](CC(=O)N1CCC[C@H]1[C@H](OC)[C@@H](C)C(=O)N[C@@H](Cc1ccccc1)c1nccs1)OC)N(C)C(=O)[C@@H](NC(=O)[C@H](C(C)C)N(C)C)C(C)C` [dolastatin-10] (0.833333 µM), the morphology score in experiment [1] came out at 0.0156. In experiment [2], the SARS-CoV-2 infection rate was 106% (inactive).

Turning to `O=C1C=C2C=C[C@@H]3C[C@@]2(O1)[C@H]1CCCCN31` [securinine] (10 µM), the morphology score in experiment [1] stood at 0.327. Further, in experiment [2], the SARS-CoV-2 infection rate was 85.5% (inactive).

As for `CC1(C)C(/C=C/C=C/C=C/C=C2\N(CCCCS(=O)(=O)O)c3ccc4ccccc4c3C2(C)C)=[N+](CCCCS(=O)(=O)[O-])c2ccc3ccccc3c21` [indocyanine-green] (10 µM), the morphology score in experiment [1] stood at 0.0305. In addition, the SARS-CoV-2 infection rate in experiment [2] was 109% (inactive).

On to `CNC(=O)c1ccc2c(c1)S(=O)(=O)c1ccccc1C2=O` (10 µM), for which, in experiment [1], the morphology score is -0.0141. For the same compound, the SARS-CoV-2 infection rate in experiment [2] was 108% (inactive).

Turning to `COc1cc(C(C)=O)ccc1OCCCN1CCC(c2noc3cc(F)ccc23)CC1` [iloperidone] (10 µM), the morphology score in experiment [1] was -0.112. In addition, the SARS-CoV-2 infection rate in experiment [2] is 111% (inactive).

In turn, `Cc1cccc(/C=N/Nc2cc(N3CCOCC3)n3nc(-c4ccncc4)cc3n2)c1` (10 µM) registered a morphology score in experiment [1] of 0.261. Moreover, in experiment [2], the SARS-CoV-2 infection rate is 50.5% (active).

As to `Cc1ccc(C(=O)Nc2ccc(CN3CCN(C)CC3)c(C(F)(F)F)c2)cc1C#Cc1cnc2[nH]ncc2c1` (10 µM), the morphology score in experiment [1] turned out to be 0.453. Moreover, the SARS-CoV-2 infection rate in experiment [2] was 98% (inactive).

`CC(C)n1cnc2c(NCCc3ccc(O)cc3)nc(-c3csc4ccccc34)nc21` [stemregenin-1] (10 µM) came in with a morphology score in experiment [1] of 0.692. Also, the SARS-CoV-2 infection rate in experiment [2] was 67% (inactive).

In experiment [1], `Cc1ncc(Cl)cc1NCc1ccc(C(=O)N[C@@H](CC2CCCC2)C(=O)NC2CC2)s1` (10 µM) yielded a morphology score of 0.0746. The SARS-CoV-2 infection rate in experiment [2] was 106% (inactive).

Regarding `CC[C@H]1OC(=O)C[C@@H](O)[C@H](C)[C@@H](O[C@@H]2O[C@H](C)C[C@H](N(C)C)[C@H]2O)[C@@H](CC=O)C[C@@H](C)C(=O)/C=C/[C@]2(C)O[C@H]2[C@@H]1C` [rosamicin] (10 µM), the morphology score in experiment [1] worked out at 0.129. For the same compound, the SARS-CoV-2 infection rate in experiment [2] is 96% (inactive).
